This note sets out measurements from article PMC11006913.

Positions count from the first letter of the chain named.

Assay in all cases: PBM; 200 nM protein, PBS
Common to all, as to conditions: dsDNA, one strand shown

The target of assay [1] is NKX2-5 (Homo sapiens, UniProt P52952 125-210, R139K).
Assay [2] addresses T1, NKX2-4 (Homo sapiens, UniProt Q9H2Z4 175-261, P217L).
T1 sequence: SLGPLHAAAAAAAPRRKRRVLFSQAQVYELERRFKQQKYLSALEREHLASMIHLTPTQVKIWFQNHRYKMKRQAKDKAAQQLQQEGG

Assay [3] concerns the target T2, NKX2-4 (Homo sapiens, UniProt Q9H2Z4 175-261, T231S).
T2 sequence: T1 sequence with L43P, T57S

Assay [4] deals with T3, NKX2-4 (Homo sapiens, UniProt Q9H2Z4 175-261).
T3 sequence: T1 sequence with L43P

The target in assay [5] is T4, NKX2-6 (Homo sapiens, UniProt A6NCS4 118-204, R150C).
T4 sequence: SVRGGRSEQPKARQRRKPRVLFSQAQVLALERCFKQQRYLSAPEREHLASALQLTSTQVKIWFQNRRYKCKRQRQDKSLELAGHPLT

The target of assay [6] is T5, NKX2-6 (Homo sapiens, UniProt A6NCS4 118-204).
T5 sequence: T4 sequence with C33R

The target in assay [7] is T6, NKX2-4 (Homo sapiens, UniProt Q9H2Z4 175-261, R246Q).
T6 sequence: T1 sequence with L43P, R72Q

For assay [8], the target named is T7, NKX2-6 (Homo sapiens, UniProt A6NCS4 118-204, F151L).
T7 sequence: T4 sequence with C33R, F34L

In assay [9] the target is NKX3-2 (Homo sapiens, UniProt P78367 192-278, P234S).
Sequence of NKX3-2 (Homo sapiens, UniProt P78367 192-278, P234S) (P78367 192-278 P234S): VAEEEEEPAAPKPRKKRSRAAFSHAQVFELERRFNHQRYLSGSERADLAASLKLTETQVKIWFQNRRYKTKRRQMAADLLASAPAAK
The target in assay [10] is NKX2-5 (Homo sapiens, UniProt P52952 125-210).
Sequence of NKX2-5 (Homo sapiens, UniProt P52952 125-210) (P52952 125-210): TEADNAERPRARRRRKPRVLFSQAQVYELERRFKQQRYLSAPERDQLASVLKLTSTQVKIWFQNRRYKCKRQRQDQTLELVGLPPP
For assay [11], the target named is HOXB4 (Homo sapiens, UniProt P17483 148-234).
Sequence of HOXB4 (Homo sapiens, UniProt P17483 148-234) (P17483 148-234): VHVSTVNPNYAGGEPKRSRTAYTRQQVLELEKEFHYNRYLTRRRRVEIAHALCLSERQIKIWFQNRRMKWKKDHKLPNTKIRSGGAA
In assay [12] the target is HOXB4 (Homo sapiens, UniProt P17483 148-234, V174I).
Sequence of HOXB4 (Homo sapiens, UniProt P17483 148-234, V174I) (P17483 148-234 V174I): as the sequence (P17483 148-234) above, with V27I counted along it
The target of assay [13] is NKX3-2 (Homo sapiens, UniProt P78367 192-278).
Sequence of NKX3-2 (Homo sapiens, UniProt P78367 192-278) (P78367 192-278): as the sequence (P78367 192-278 P234S) above, with S43P counted along it
Assay [14] has as its target ALX1 (Homo sapiens, UniProt Q15699 118-204, L144V).
The target of assay [15] is ALX1 (Homo sapiens, UniProt Q15699 118-204, L144R).
Sequence of ALX1 (Homo sapiens, UniProt Q15699 118-204, L144R) (Q15699 118-204 L144R): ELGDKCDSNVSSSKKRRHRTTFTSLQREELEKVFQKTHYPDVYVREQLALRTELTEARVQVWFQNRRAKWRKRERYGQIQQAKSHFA
The target of assay [16] is ALX1 (Homo sapiens, UniProt Q15699 118-204).
Sequence of ALX1 (Homo sapiens, UniProt Q15699 118-204) (Q15699 118-204): as the sequence (Q15699 118-204 L144R) above, with R27L counted along it

Sequence of NKX2-5 (Homo sapiens, UniProt P52952 125-210, R139K) (P52952 125-210 R139K): as the sequence (P52952 125-210) above, with R15K counted along it
Sequence of ALX1 (Homo sapiens, UniProt Q15699 118-204, L144V) (Q15699 118-204 L144V): as the sequence (Q15699 118-204 L144R) above, with R27V counted along it

As to ATAAGTAC, the binding signal is 12.9 upbm affinity estimate (log intensity, higher = more binding, comparable within an allelic series) with NKX2-5 [1]; 12.6 upbm affinity estimate (log intensity, higher = more binding, comparable within an allelic series) with NKX2-4 [2]; 13 upbm affinity estimate (log intensity, higher = more binding, comparable within an allelic series) in the assay with NKX2-4 [3]; 12.5 upbm affinity estimate (log intensity, higher = more binding, comparable within an allelic series) in the assay with NKX2-4 [4]; 12 upbm affinity estimate (log intensity, higher = more binding, comparable within an allelic series) with NKX2-6 [5]; 13.6 upbm affinity estimate (log intensity, higher = more binding, comparable within an allelic series) with NKX2-6 [6]. The binding signal with NKX2-4 [7] was 13.1 upbm affinity estimate (log intensity, higher = more binding, comparable within an allelic series); with NKX2-6 [8] it was 10.9 upbm affinity estimate (log intensity, higher = more binding, comparable within an allelic series); with NKX3-2 [9], 12.5 upbm affinity estimate (log intensity, higher = more binding, comparable within an allelic series); with NKX2-5 [10] it was 12.7 upbm affinity estimate (log intensity, higher = more binding, comparable within an allelic series).

Regarding AATAAGTG, the binding signal was 12.4 upbm affinity estimate (log intensity, higher = more binding, comparable within an allelic series) with NKX2-5 [1]; 12.4 upbm affinity estimate (log intensity, higher = more binding, comparable within an allelic series) in the assay with NKX2-4 [2]; 12.8 upbm affinity estimate (log intensity, higher = more binding, comparable within an allelic series) with NKX2-4 [3]; 12.3 upbm affinity estimate (log intensity, higher = more binding, comparable within an allelic series) with NKX2-4 [4]; 11.8 upbm affinity estimate (log intensity, higher = more binding, comparable within an allelic series) with NKX2-6 [5]; 13.3 upbm affinity estimate (log intensity, higher = more binding, comparable within an allelic series) with NKX2-6 [6]. Moreover, the binding signal with NKX2-4 [7] was 12.9 upbm affinity estimate (log intensity, higher = more binding, comparable within an allelic series); in the assay with NKX2-6 [8], 10.7 upbm affinity estimate (log intensity, higher = more binding, comparable within an allelic series); with NKX2-5 [10], 12.4 upbm affinity estimate (log intensity, higher = more binding, comparable within an allelic series).

On to CGGACCCG, for which the binding signal in the assay with NKX2-5 [1] was 8.84 upbm affinity estimate (log intensity, higher = more binding, comparable within an allelic series); with HOXB4 [11], 8.04 upbm affinity estimate (log intensity, higher = more binding, comparable within an allelic series); with HOXB4 [12], 7.9 upbm affinity estimate (log intensity, higher = more binding, comparable within an allelic series); with NKX2-5 [10] it was 8.79 upbm affinity estimate (log intensity, higher = more binding, comparable within an allelic series).

As to ACGCGCAG, the binding signal in the assay with NKX2-5 [1] was 8.62 upbm affinity estimate (log intensity, higher = more binding, comparable within an allelic series); in the assay with NKX2-6 [5], 9.46 upbm affinity estimate (log intensity, higher = more binding, comparable within an allelic series); with NKX2-5 [10], 8.69 upbm affinity estimate (log intensity, higher = more binding, comparable within an allelic series).

As to ATTACGTA, the binding signal with NKX2-5 [1] was 10.3 upbm affinity estimate (log intensity, higher = more binding, comparable within an allelic series); with NKX2-5 [10], 10.3 upbm affinity estimate (log intensity, higher = more binding, comparable within an allelic series).

Consider ACCACTTA, for which the binding signal with NKX2-5 [1] was 13.2 upbm affinity estimate (log intensity, higher = more binding, comparable within an allelic series); with NKX2-4 [2] it was 12.7 upbm affinity estimate (log intensity, higher = more binding, comparable within an allelic series); with NKX2-4 [3] it was 13.1 upbm affinity estimate (log intensity, higher = more binding, comparable within an allelic series); with NKX2-4 [4], 12.6 upbm affinity estimate (log intensity, higher = more binding, comparable within an allelic series); with NKX2-6 [5] it was 12.3 upbm affinity estimate (log intensity, higher = more binding, comparable within an allelic series); in the assay with NKX2-6 [6], 14 upbm affinity estimate (log intensity, higher = more binding, comparable within an allelic series). Also, the binding signal in the assay with NKX2-4 [7] is 13.2 upbm affinity estimate (log intensity, higher = more binding, comparable within an allelic series); with NKX2-6 [8], 11.4 upbm affinity estimate (log intensity, higher = more binding, comparable within an allelic series); in the assay with NKX3-2 [9] it was 13.3 upbm affinity estimate (log intensity, higher = more binding, comparable within an allelic series); with NKX2-5 [10] it was 13.1 upbm affinity estimate (log intensity, higher = more binding, comparable within an allelic series); with NKX3-2 [13] it was 13.3 upbm affinity estimate (log intensity, higher = more binding, comparable within an allelic series).

For CGGTCCAA, the binding signal in the assay with NKX2-5 [1] was 8.45 upbm affinity estimate (log intensity, higher = more binding, comparable within an allelic series); with NKX2-5 [10], 8.42 upbm affinity estimate (log intensity, higher = more binding, comparable within an allelic series).

With CACTTAAG, the binding signal is 13.2 upbm affinity estimate (log intensity, higher = more binding, comparable within an allelic series) in the assay with NKX2-5 [1]; 12.7 upbm affinity estimate (log intensity, higher = more binding, comparable within an allelic series) with NKX2-4 [2]; 13 upbm affinity estimate (log intensity, higher = more binding, comparable within an allelic series) with NKX2-4 [3]; 12.5 upbm affinity estimate (log intensity, higher = more binding, comparable within an allelic series) with NKX2-4 [4]; 12.2 upbm affinity estimate (log intensity, higher = more binding, comparable within an allelic series) with NKX2-6 [5]; 14 upbm affinity estimate (log intensity, higher = more binding, comparable within an allelic series) with NKX2-6 [6]. Besides, the binding signal with NKX2-4 [7] is 13.2 upbm affinity estimate (log intensity, higher = more binding, comparable within an allelic series); in the assay with NKX2-6 [8] it was 11.5 upbm affinity estimate (log intensity, higher = more binding, comparable within an allelic series); with NKX3-2 [9], 13 upbm affinity estimate (log intensity, higher = more binding, comparable within an allelic series); with NKX2-5 [10], 13.1 upbm affinity estimate (log intensity, higher = more binding, comparable within an allelic series); with NKX3-2 [13], 13.1 upbm affinity estimate (log intensity, higher = more binding, comparable within an allelic series).

Consider CCACTTTA, for which the binding signal in the assay with NKX2-5 [1] is 12.7 upbm affinity estimate (log intensity, higher = more binding, comparable within an allelic series); with NKX2-4 [2] it was 12.6 upbm affinity estimate (log intensity, higher = more binding, comparable within an allelic series); in the assay with NKX2-4 [3] it was 13 upbm affinity estimate (log intensity, higher = more binding, comparable within an allelic series); with NKX2-4 [4] it was 12.5 upbm affinity estimate (log intensity, higher = more binding, comparable within an allelic series); with NKX2-6 [5] it was 12 upbm affinity estimate (log intensity, higher = more binding, comparable within an allelic series); with ALX1 [14] it was 8.4 upbm affinity estimate (log intensity, higher = more binding, comparable within an allelic series). In addition, the binding signal in the assay with NKX2-6 [6] is 13.5 upbm affinity estimate (log intensity, higher = more binding, comparable within an allelic series); with ALX1 [15] it was 8.44 upbm affinity estimate (log intensity, higher = more binding, comparable within an allelic series); in the assay with NKX2-4 [7], 13.1 upbm affinity estimate (log intensity, higher = more binding, comparable within an allelic series); in the assay with NKX2-6 [8] it was 10.8 upbm affinity estimate (log intensity, higher = more binding, comparable within an allelic series); with NKX3-2 [9] it was 13 upbm affinity estimate (log intensity, higher = more binding, comparable within an allelic series); in the assay with ALX1 [16], 8.77 upbm affinity estimate (log intensity, higher = more binding, comparable within an allelic series). Further, the binding signal is 12.7 upbm affinity estimate (log intensity, higher = more binding, comparable within an allelic series) with NKX2-5 [10] and 13.1 upbm affinity estimate (log intensity, higher = more binding, comparable within an allelic series) in the assay with NKX3-2 [13].
